# In publication PMC8384837, “Expanding the binding specificity for RNA recognition by a PUF domain”:
# Tests used:
# Experiment in all cases: yeast three-hybrid, YBZ-1, SC-Leu-His + 0.5 mM 3-AT, 4 days
# Settings in all cases: tags: N-Gal4 AD-HA kept; label: inside an RPR1-promoter hybrid RNA with tandem MS2 sites; ssRNA
# PUM1 PUF domain R7-RFW = PUM1 PUF domain R7-RFW (Homo sapiens, UniProt Q14671 828-1176, S1079R;N1080F;E1083W)
# Procedure, shortened: (§1)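 Pumilio-1 PUF domain libraries, randomized (NNK) at the three base-contacting residues of each repeat, were co-expressed with matching RNA elements from a centromeric plasmid in strain YBZ-1 (LexA–MS2 coat fusion, HIS3 reporter). Transformants were plated on SC-Leu (input) and SC-Leu-His + 0.5 mM 3-AT (selection) for four days, and repeat regions were PCR-amplified and Illumina-sequenced. The interaction score is the log2 change in variant frequency from input to selection, with pseudocount 1 where absent.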
# PUM1 PUF domain R5-QLV = PUM1 PUF domain R5-QLV (Homo sapiens, UniProt Q14671 828-1176, C1007Q;R1008L;Q1011V)
# Procedure, shortened: as §1
# PUM1 PUF domain R5-RRQ = PUM1 PUF domain R5-RRQ (Homo sapiens, UniProt Q14671 828-1176, C1007R)
# Procedure, shortened: as §1
# PUM1 PUF domain R2-LWG = PUM1 PUF domain R2-LWG (Homo sapiens, UniProt Q14671 828-1176, N899L;Y900W;Q903G)
# Procedure, shortened: as §1
# PUM1 PUF domain R1-RVE = PUM1 PUF domain R1-RVE (Homo sapiens, UniProt Q14671 828-1176, S863R;R864V;Q867E)
# Chain of PUM1 PUF domain R1-RVE (Q14671 828-1176 S863R/R864V/Q867E): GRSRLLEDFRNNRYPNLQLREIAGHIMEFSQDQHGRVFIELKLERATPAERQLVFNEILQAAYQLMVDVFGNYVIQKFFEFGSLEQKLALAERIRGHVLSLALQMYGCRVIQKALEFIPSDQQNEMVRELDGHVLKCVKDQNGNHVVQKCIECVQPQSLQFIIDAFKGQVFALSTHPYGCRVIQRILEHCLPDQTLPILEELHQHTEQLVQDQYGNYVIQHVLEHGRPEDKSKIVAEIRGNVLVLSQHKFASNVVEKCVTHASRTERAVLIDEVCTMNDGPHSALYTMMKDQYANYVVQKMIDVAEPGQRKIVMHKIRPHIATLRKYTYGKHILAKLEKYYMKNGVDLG
# Procedure, shortened: as §1
# PUM1 PUF domain R6-TWR = target: T1, PUM1 PUF domain R6-TWR (Homo sapiens, UniProt Q14671 828-1176, N1043T;Y1044W;Q1047R)
# T1 sequence: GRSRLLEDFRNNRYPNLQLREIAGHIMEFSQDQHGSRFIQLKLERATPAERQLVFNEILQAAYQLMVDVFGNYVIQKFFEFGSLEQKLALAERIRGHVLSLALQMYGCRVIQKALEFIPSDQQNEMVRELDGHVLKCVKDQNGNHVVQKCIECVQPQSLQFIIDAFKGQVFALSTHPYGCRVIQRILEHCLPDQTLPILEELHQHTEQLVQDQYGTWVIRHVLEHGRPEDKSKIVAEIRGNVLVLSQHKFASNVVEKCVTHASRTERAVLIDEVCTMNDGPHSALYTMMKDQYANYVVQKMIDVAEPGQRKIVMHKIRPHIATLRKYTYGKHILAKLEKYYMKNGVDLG
# Procedure, shortened: as §1
# PUM1 PUF domain R1-NVR = PUM1 PUF domain R1-NVR (Homo sapiens, UniProt Q14671 828-1176, S863N;R864V;Q867R)
# Chain of PUM1 PUF domain R1-NVR (Q14671 828-1176 S863N/R864V/Q867R): as the sequence (Q14671 828-1176 S863R/R864V/Q867E) above, with R36N, E40R counted along it
# Procedure, shortened: as §1
# PUM1 PUF domain R5-RQR = PUM1 PUF domain R5-RQR (Homo sapiens, UniProt Q14671 828-1176, C1007R;R1008Q;Q1011R)
# Chain of PUM1 PUF domain R5-RQR (Q14671 828-1176 C1007R/R1008Q/Q1011R): as the sequence (Q14671 828-1176 S863R/R864V/Q867E) above, with R36S, V37R, E40Q, C180R, R181Q, Q184R counted along it
# Procedure, shortened: as §1
# PUM1 PUF domain R5-AYM = PUM1 PUF domain R5-AYM (Homo sapiens, UniProt Q14671 828-1176, C1007A;R1008Y;Q1011M)
# Chain of PUM1 PUF domain R5-AYM (Q14671 828-1176 C1007A/R1008Y/Q1011M): as the sequence (Q14671 828-1176 S863R/R864V/Q867E) above, with R36S, V37R, E40Q, C180A, R181Y, Q184M counted along it
# Procedure, shortened: as §1
# PUM1 PUF domain R5-RFF = PUM1 PUF domain R5-RFF (Homo sapiens, UniProt Q14671 828-1176, C1007R;R1008F;Q1011F)
# Procedure, shortened: as §1
# PUM1 PUF domain R4-WGK = PUM1 PUF domain R4-WGK (Homo sapiens, UniProt Q14671 828-1176, N971W;H972G;Q975K)
# Procedure, shortened: as §1
# PUM1 PUF domain R3-ARV = PUM1 PUF domain R3-ARV (Homo sapiens, UniProt Q14671 828-1176, C935A;Q939V)
# Chain of PUM1 PUF domain R3-ARV (Q14671 828-1176 C935A/Q939V): as the sequence (Q14671 828-1176 S863R/R864V/Q867E) above, with R36S, V37R, E40Q, C108A, Q112V counted along it
# Procedure, shortened: as §1
# PUM1 PUF domain R3-VYG = PUM1 PUF domain R3-VYG (Homo sapiens, UniProt Q14671 828-1176, C935V;R936Y;Q939G)
# Procedure, shortened: as §1
# PUM1 PUF domain R3-MRR = PUM1 PUF domain R3-MRR (Homo sapiens, UniProt Q14671 828-1176, C935M;Q939R)
# Procedure, shortened: as §1
# PUM1 PUF domain R7-ECA = PUM1 PUF domain R7-ECA (Homo sapiens, UniProt Q14671 828-1176, S1079E;N1080C;E1083A)
# Chain of PUM1 PUF domain R7-ECA (Q14671 828-1176 S1079E/N1080C/E1083A): as the sequence (Q14671 828-1176 S863R/R864V/Q867E) above, with R36S, V37R, E40Q, S252E, N253C, E256A counted along it
# Procedure, shortened: as §1
# PUM1 PUF domain R7-RGR = PUM1 PUF domain R7-RGR (Homo sapiens, UniProt Q14671 828-1176, S1079R;N1080G;E1083R)
# Procedure, shortened: as §1
# PUM1 PUF domain R2-VWP = PUM1 PUF domain R2-VWP (Homo sapiens, UniProt Q14671 828-1176, N899V;Y900W;Q903P)
# Chain of PUM1 PUF domain R2-VWP (Q14671 828-1176 N899V/Y900W/Q903P): as the sequence (Q14671 828-1176 S863R/R864V/Q867E) above, with R36S, V37R, E40Q, N72V, Y73W, Q76P counted along it
# Procedure, shortened: as §1
# PUM1 PUF domain R5-RKM = PUM1 PUF domain R5-RKM (Homo sapiens, UniProt Q14671 828-1176, C1007R;R1008K;Q1011M)
# Chain of PUM1 PUF domain R5-RKM (Q14671 828-1176 C1007R/R1008K/Q1011M): as the sequence (Q14671 828-1176 S863R/R864V/Q867E) above, with R36S, V37R, E40Q, C180R, R181K, Q184M counted along it
# Procedure, shortened: as §1
# PUM1 PUF domain R4-YRM = PUM1 PUF domain R4-YRM (Homo sapiens, UniProt Q14671 828-1176, N971Y;H972R;Q975M)
# Chain of PUM1 PUF domain R4-YRM (Q14671 828-1176 N971Y/H972R/Q975M): as the sequence (Q14671 828-1176 S863R/R864V/Q867E) above, with R36S, V37R, E40Q, N144Y, H145R, Q148M counted along it
# Procedure, shortened: as §1
# PUM1 PUF domain R8-FWR = PUM1 PUF domain R8-FWR (Homo sapiens, UniProt Q14671 828-1176, N1122F;Y1123W;Q1126R)
# Chain of PUM1 PUF domain R8-FWR (Q14671 828-1176 N1122F/Y1123W/Q1126R): as the sequence (Q14671 828-1176 S863R/R864V/Q867E) above, with R36S, V37R, E40Q, N295F, Y296W, Q299R counted along it
# Procedure, shortened: as §1
sequence,measurement,setting,value
GGCUAGAACUAGUGGAUCCCCCGGCGCCCGGCGGCUCGAGCCCGGGUAAGUAUAAAUAGUCUGCAUGCCGCCGGGCGCCAUGCCUGCAGGUCGACUCUAGAAAACAUG,binding signal,PUM1 PUF domain R7-RFW,2.69 log2 enrichment (interaction score)
GGCUAGAACUAGUGGAUCCCCCGGCGCCCGGCGGCUCGAGCCCGGGUAAGUGUGAAUAGUCUGCAUGCCGCCGGGCGCCAUGCCUGCAGGUCGACUCUAGAAAACAUG,binding signal,PUM1 PUF domain R5-QLV,2.52 log2 enrichment (interaction score)
same,binding signal,PUM1 PUF domain R5-RRQ,1.79 log2 enrichment (interaction score)
GGCUAGAACUAGUGGAUCCCCCGGCGCCCGGCGGCUCGAGCCCGGGUAAGUGUAAAGAGUCUGCAUGCCGCCGGGCGCCAUGCCUGCAGGUCGACUCUAGAAAACAUG,binding signal,PUM1 PUF domain R2-LWG,3.16 log2 enrichment (interaction score)
GGCUAGAACUAGUGGAUCCCCCGGCGCCCGGCGGCUCGAGCCCGGGUAAGUGUAAAUGGUCUGCAUGCCGCCGGGCGCCAUGCCUGCAGGUCGACUCUAGAAAACAUG,binding signal,PUM1 PUF domain R1-RVE,1.35 log2 enrichment (interaction score)
GGCUAGAACUAGUGGAUCCCCCGGCGCCCGGCGGCUCGAGCCCGGGUAAGUGCAAAUAGUCUGCAUGCCGCCGGGCGCCAUGCCUGCAGGUCGACUCUAGAAAACAUG,binding signal,PUM1 PUF domain R6-TWR,5.67 log2 enrichment (interaction score)
GGCUAGAACUAGUGGAUCCCCCGGCGCCCGGCGGCUCGAGCCCGGGUAAGUGUAAAUCGUCUGCAUGCCGCCGGGCGCCAUGCCUGCAGGUCGACUCUAGAAAACAUG,binding signal,PUM1 PUF domain R1-RVE,2.37 log2 enrichment (interaction score)
same,binding signal,PUM1 PUF domain R1-NVR,5.44 log2 enrichment (interaction score)
GGCUAGAACUAGUGGAUCCCCCGGCGCCCGGCGGCUCGAGCCCGGGUAAGUGUCAAUAGUCUGCAUGCCGCCGGGCGCCAUGCCUGCAGGUCGACUCUAGAAAACAUG,binding signal,PUM1 PUF domain R5-RQR,4.51 log2 enrichment (interaction score)
same,binding signal,PUM1 PUF domain R5-AYM,2.95 log2 enrichment (interaction score)
same,binding signal,PUM1 PUF domain R5-RFF,2.99 log2 enrichment (interaction score)
same,binding signal,PUM1 PUF domain R5-RRQ,4.75 log2 enrichment (interaction score)
GGCUAGAACUAGUGGAUCCCCCGGCGCCCGGCGGCUCGAGCCCGGGUAAGUGUACAUAGUCUGCAUGCCGCCGGGCGCCAUGCCUGCAGGUCGACUCUAGAAAACAUG,binding signal,PUM1 PUF domain R4-WGK,3.57 log2 enrichment (interaction score)
GGCUAGAACUAGUGGAUCCCCCGGCGCCCGGCGGCUCGAGCCCGGGUAAGUGUAAUUAGUCUGCAUGCCGCCGGGCGCCAUGCCUGCAGGUCGACUCUAGAAAACAUG,binding signal,PUM1 PUF domain R3-ARV,1.96 log2 enrichment (interaction score)
same,binding signal,PUM1 PUF domain R3-VYG,2.46 log2 enrichment (interaction score)
same,binding signal,PUM1 PUF domain R3-MRR,3.08 log2 enrichment (interaction score)
GGCUAGAACUAGUGGAUCCCCCGGCGCCCGGCGGCUCGAGCCCGGGUAAGUGUAAGUAGUCUGCAUGCCGCCGGGCGCCAUGCCUGCAGGUCGACUCUAGAAAACAUG,binding signal,PUM1 PUF domain R3-VYG,1.12 log2 enrichment (interaction score)
same,binding signal,PUM1 PUF domain R3-MRR,4.82 log2 enrichment (interaction score)
GGCUAGAACUAGUGGAUCCCCCGGCGCCCGGCGGCUCGAGCCCGGGUAAGUGUAUAUAGUCUGCAUGCCGCCGGGCGCCAUGCCUGCAGGUCGACUCUAGAAAACAUG,binding signal,PUM1 PUF domain R4-WGK,3.03 log2 enrichment (interaction score)
GGCUAGAACUAGUGGAUCCCCCGGCGCCCGGCGGCUCGAGCCCGGGUAAGUCUAAAUAGUCUGCAUGCCGCCGGGCGCCAUGCCUGCAGGUCGACUCUAGAAAACAUG,binding signal,PUM1 PUF domain R7-ECA,1.26 log2 enrichment (interaction score)
same,binding signal,PUM1 PUF domain R7-RFW,5.36 log2 enrichment (interaction score)
same,binding signal,PUM1 PUF domain R7-RGR,5.01 log2 enrichment (interaction score)
GGCUAGAACUAGUGGAUCCCCCGGCGCCCGGCGGCUCGAGCCCGGGUAAGUGUAAAAAGUCUGCAUGCCGCCGGGCGCCAUGCCUGCAGGUCGACUCUAGAAAACAUG,binding signal,PUM1 PUF domain R2-VWP,4.15 log2 enrichment (interaction score)
same,binding signal,PUM1 PUF domain R2-LWG,8 log2 enrichment (interaction score)
GGCUAGAACUAGUGGAUCCCCCGGCGCCCGGCGGCUCGAGCCCGGGUAAGUGUUAAUAGUCUGCAUGCCGCCGGGCGCCAUGCCUGCAGGUCGACUCUAGAAAACAUG,binding signal,PUM1 PUF domain R5-RQR,4.81 log2 enrichment (interaction score)
GGCUAGAACUAGUGGAUCCCCCGGCGCCCGGCGGCUCGAGCCCGGGUAAGUGUAACUAGUCUGCAUGCCGCCGGGCGCCAUGCCUGCAGGUCGACUCUAGAAAACAUG,binding signal,PUM1 PUF domain R3-MRR,0.49 log2 enrichment (interaction score)
GGCUAGAACUAGUGGAUCCCCCGGCGCCCGGCGGCUCGAGCCCGGGUAAGUUUAAAUAGUCUGCAUGCCGCCGGGCGCCAUGCCUGCAGGUCGACUCUAGAAAACAUG,binding signal,PUM1 PUF domain R7-ECA,3.96 log2 enrichment (interaction score)
same,binding signal,PUM1 PUF domain R7-RGR,6.1 log2 enrichment (interaction score)
GGCUAGAACUAGUGGAUCCCCCGGCGCCCGGCGGCUCGAGCCCGGGUAAGUGUAAAUAGUCUGCAUGCCGCCGGGCGCCAUGCCUGCAGGUCGACUCUAGAAAACAUG,binding signal,PUM1 PUF domain R5-RQR,1 log2 enrichment (interaction score)
same,binding signal,PUM1 PUF domain R5-RKM,2.32 log2 enrichment (interaction score)
same,binding signal,PUM1 PUF domain R4-YRM,2.31 log2 enrichment (interaction score)
same,binding signal,PUM1 PUF domain R8-FWR,3.71 log2 enrichment (interaction score)
same,binding signal,PUM1 PUF domain R3-ARV,3.82 log2 enrichment (interaction score)
same,binding signal,PUM1 PUF domain R5-RFF,1.95 log2 enrichment (interaction score)
same,binding signal,PUM1 PUF domain R4-WGK,1.16 log2 enrichment (interaction score)
same,binding signal,PUM1 PUF domain R2-LWG,1.91 log2 enrichment (interaction score)
same,binding signal,PUM1 PUF domain R3-VYG,3.51 log2 enrichment (interaction score)
same,binding signal,PUM1 PUF domain R5-RRQ,3.35 log2 enrichment (interaction score)
same,binding signal,PUM1 PUF domain R6-TWR,7.84 log2 enrichment (interaction score)
same,binding signal,PUM1 PUF domain R3-MRR,0.71 log2 enrichment (interaction score)
GGCUAGAACUAGUGGAUCCCCCGGCGCCCGGCGGCUCGAGCCCGGGUAAGUGUAAAUUGUCUGCAUGCCGCCGGGCGCCAUGCCUGCAGGUCGACUCUAGAAAACAUG,binding signal,PUM1 PUF domain R1-RVE,2.57 log2 enrichment (interaction score)
same,binding signal,PUM1 PUF domain R1-NVR,3.93 log2 enrichment (interaction score)
GGCUAGAACUAGUGGAUCCCCCGGCGCCCGGCGGCUCGAGCCCGGGUAAGCGUAAAUAGUCUGCAUGCCGCCGGGCGCCAUGCCUGCAGGUCGACUCUAGAAAACAUG,binding signal,PUM1 PUF domain R8-FWR,3.91 log2 enrichment (interaction score)
